In all, about 2,400 compounds went through this assay and about 95 (4%) were called active. Roughly 3% stayed inconclusive and do not appear here.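 The calls were made as follows: active = compounds lowering signal whose fitted AC50 is at most ten times the top tested dose; inconclusive = flat fit with moderate inhibition, or poor curve fit; inactive = the rest.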 Not all results are given here. Entries with a potency or affinity are not part of this list.
test: GFP reporter loss versus dox-driven RFP – NIH3T3 R4 cells, cherry-pick, set 3, dose response (AID 493083); settings: NIH3T3 R4 HSF-1 GFP reporter, heat shock, 48 h; series mostly up to 19.5 µM; activity change, negative = inhibition: at the top concentration;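 also: 0% = neutral control wells and -100% = didemnin B positive control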

SMILES | activity change, negative = inhibition
CCC(C(=O)OCC(=O)Nc1cc(Cl)ccc1Cl)c1ccccc1 (stereo not drawn) | -0.627% (inactive)
O=C(O)c1cccc(Nc2ccnc(Nc3cccc(C(=O)O)c3)n2)c1 | -5.94% (inactive)
Cc1cc(Nc2cccc(Cl)c2)nc(-c2ccccc2O)n1 | 2.12% (inactive)
CC(=O)NC(=S)Nc1cccc(S(=O)(=O)NC2=NCCC2)c1 | -1.24% (inactive)
Cn1c(=O)c2ncn(CC(=O)Nc3ccc4c5c(cccc35)CC4)c2n(C)c1=O | 29.5% (inactive)
COc1ccc(OCCN2C(=O)c3ccccc3C2=O)cc1 | -7.76% (inactive)
CCN(CC)C(=O)CN1C(=O)/C(=C/c2ccccc2)SC1=S | 6.39% (inactive)
CC(C)N1CCC(N2CCN(C3CCCC3)CC2CCO)CC1 (stereo not drawn) | -0.505% (inactive)
CC(CCc1ccccc1)NC(=O)CCNS(=O)(=O)c1ccccc1 (stereo not drawn) | 1.85% (inactive)
CCCC(C)NS(=O)(=O)c1ccccc1 (stereo not drawn) | -1.47% (inactive)
Cc1ccc(-c2nnn(CC(=O)N(Cc3cccs3)C(C(=O)NC3CCCC3)c3ccncc3)n2)cc1 (stereo not drawn) | 20.9% (inactive)
CCCN(CCC)S(=O)(=O)c1ccc(NC(=O)c2cc(C(=O)OC)cc([N+](=O)[O-])c2)cc1 | 8.28% (inactive)
NC(=O)CC(NC(=O)Cc1ccc(Cl)cc1)c1ccc(NC2CCCCCC2)c([N+](=O)[O-])c1 (stereo not drawn) | -4.13% (inactive)
Cc1cc(C)cc(SCc2noc(C(=O)NCc3ccccc3)c2C(=O)NCc2ccccc2)c1 | -2.26% (inactive)
O=[N+]([O-])c1ccccc1CCc1cnc(Cl)s1 | -12.9% (inactive)
O=C(CNC(=O)C1CCCCC1)NC1=NCCS1 | -0.457% (inactive)
CC(C)(C)N1[C@@H](CC(=O)O)c2cc(C(F)(F)F)ccc2S1(=O)=O | 1.39% (inactive)
Cc1cc(C)n(-c2ccc(NC(=O)C3CCCCN3C(=O)c3ccoc3C)cc2)n1 (stereo not drawn) | 7.41% (inactive)
COc1ccc(C(C)NC(=S)NC2CCCCC2)cc1OC (stereo not drawn) | 3.12% (inactive)
COc1ccc(C(C(=O)NC2CCCCC2)N(C(=O)CCl)c2cccc(Cl)c2)cc1 (stereo not drawn) | 122% (inactive)
O=C1N=C(N2CCCC2)S/C1=C\C=C\c1ccccc1 | 7.74% (inactive)
Cc1nn2c(CN(C(=O)CN3CCOCC3)c3ccccc3)nnc2c2ccccc12 | -1.66% (inactive)

SMILES | activity change, negative = inhibition
O=C(CCCCn1c(=O)[nH]c2ccsc2c1=O)NCc1cccnc1 | 0.446% (inactive)
CCCC(=O)Nc1cccc(NC(=O)c2cccc([N+](=O)[O-])c2C)c1 | 8.31% (inactive)
CCOC(=O)/C(C#N)=C/c1cc(C)n(-c2ccccc2)c1C | 23.8% (inactive)
Cc1cccc(NC(=O)c2sc(-c3ccccc3)nc2-c2ccc([N+](=O)[O-])cc2)c1 | 1.84% (inactive)
CCCCNC(=O)C(c1ccc(OCC(=O)OC)c(C(=O)OC)c1)N(CCc1c[nH]c2ccccc12)C(=O)CCCCCN1C(=O)NC(c2ccc(-c3ccccc3)cc2)C(C(=O)OCc2ccccc2)=C1C (stereo not drawn) | -3.99% (inactive)
CC1=C(C(=O)Nc2ccccc2)C(c2cc(CN3CCOCC3)cs2)C2=C(CCCC2=O)N1 (stereo not drawn) | -6.96% (inactive)
COC(=O)C1(Cc2ccccc2)NC(c2ccccc2C)C2C(=O)N(c3ccc4c(c3)OCO4)C(=O)C21 (stereo not drawn) | 1.42% (inactive)
CCN(C(=O)COC(=O)/C=C/c1ccccc1)C1CCCCC1 | -5.04% (inactive)
Cc1cccc(N(Cc2ccccc2)C(=O)CCl)c1 | 30.1% (inactive)
CC(C)(C)C(CN1CCCC1)OC(=O)c1ccccc1 (stereo not drawn) | -1.59% (inactive)
COc1ccc(OC)c(N=C2SCCCN2C(=O)c2ccc(N3C(=O)CCC3=O)cc2)c1 | -7.4% (inactive)
CCOc1ccc(CCNC(=O)c2nn(C)c3c2CS(=O)(=O)c2ccccc2-3)cc1 | 16.6% (inactive)
Cc1cc(C)c2cc(CN(CCN(C)C)C(=O)Nc3ccccc3Cl)c(=O)[nH]c2c1 | 5.03% (inactive)
Cc1ccc(C(=O)N2CCCC(Nc3ccc(F)cc3)C2)cc1C (stereo not drawn) | 0.822% (inactive)
Cc1ccc(-n2ncc3c(NCc4ccc5c(c4)OCO5)ncnc32)c(C)c1 | 26.2% (inactive)
Nc1ccccc1SCC(=O)Nc1ccc2c(c1)OCCO2 | -0.379% (inactive)
CC(=O)c1ccc(NC(=O)c2cnn3ccccc23)cc1 | 5.6% (inactive)
Cc1cc(/C([O-])=C(/C(=S)Nc2ccccc2)[n+]2ccccc2)c(C)n1-c1ccccc1 | 5.95% (inactive)
NC(=O)COC(=O)c1cc(=O)[nH]c2ccccc12 | -4.28% (inactive)
COc1ccc(NC(=O)CN(C)CC(=O)Nc2ccc3c(c2)CCC3)cc1 | -2.35% (inactive)
CCO[C@@H]1OC(C(=O)NCc2ccccc2)=C[C@H](c2ccc3c(c2)OCO3)[C@H]1CCCO | -7.04% (inactive)
CC[n+]1c(/C=C/c2cc([N+](=O)[O-])ccc2O)ccc2ccccc21 | 14.5% (inactive)

SMILES | activity change, negative = inhibition
COc1ccc(N2CCN(S(=O)(=O)c3cc4c(cc3C)N(C(C)=O)CCO4)CC2)cc1 | 10.3% (inactive)
COc1ccc(NC(=O)CCN2CCN(S(=O)(=O)c3ccc(OC)cc3)CC2)cc1 | 13.3% (inactive)
Cc1cc(NC(=O)C2C3C(=O)N(Cc4ccc(Cl)cc4)C(C(=O)NC(C)(C)C)C34C=CC2(C)O4)no1 (stereo not drawn) | -4.82% (inactive)
COc1cc(OC)c(NC(=O)CN(C)S(=O)(=O)c2ccc3[nH]c(=O)oc3c2)cc1Cl | -1.32% (inactive)
O=C(CCl)NC(Cc1ccccc1)c1ccccc1 (stereo not drawn) | 4.64% (inactive)
O=C(CCl)Nc1ccccc1C(=O)c1ccccc1 | 1.46% (inactive)
O=C1C2CCCN2c2ccc(S(=O)(=O)N3CCOCC3)cc2N1Cc1cccc(C(F)(F)F)c1 (stereo not drawn) | 2.71% (inactive)
O=C(CSc1nnc(CNC(=O)c2cccs2)o1)NCc1ccc(F)cc1 | -4.17% (inactive)
COCCNC(=O)CSC1=N/C(=C/c2ccc(Cl)c(Cl)c2)C(=O)N1c1ccccc1F | 34.4% (inactive)
CC(C)Sc1nc(SCC(=O)NCc2ccco2)c2c3c(sc2n1)COC(C)(C)C3 | 17.8% (inactive)
CCOC(=O)N1CCN(C(=S)Nc2ccc(C)cc2C)CC1 | -2.21% (inactive)
CC1CCCN(S(=O)(=O)c2ccc(Br)s2)C1 (stereo not drawn) | 1.88% (inactive)
Cc1ccc(Cl)cc1NC(=O)C1COc2ccccc2O1 (stereo not drawn) | -0.666% (inactive)
CN(C)c1ccc(/C=N/NC(=O)C2COc3ccccc3O2)o1 (stereo not drawn) | 7.29% (inactive)
O=S(=O)(Cc1cc(Oc2ccccc2)nc(-c2ccccc2)n1)c1ccccc1 | 23.5% (inactive)
O=C(O)C(=O)Nc1ccc(NC(=O)C(c2ccccc2)c2ccccc2)cc1 | -4.7% (inactive)
CCCS(=O)(=O)N1CCc2cc(OC)c(OC)cc2C1 | -3.49% (inactive)
Nc1ncnc2nc(N3CCN(C(=O)c4ccccc4)CC3)[nH]c12 | -1.58% (inactive)
O=C(CSC(=S)N1CCOCC1)Nc1nc(-c2ccccc2)c(-c2ccccc2)o1 | -2.41% (inactive)
Nc1nc(Cl)nc2c1ncn2C1CC(O)C(CO)O1 (stereo not drawn) | 1.43% (inactive)
CN1CCN(S(=O)(=O)c2cccc(C(=O)NCCC3=CCCCC3)c2)CC1 | -0.832% (inactive)
COc1ccc(N2CCN(c3ccc(NC(=O)NN)cc3)CC2)cc1 | 9.66% (inactive)

SMILES | activity change, negative = inhibition
Cc1cc(NC(=O)c2ccc3nc(C)sc3c2)no1 | -6.84% (inactive)
COc1ccccc1N1CCN(C(=S)Nc2ccc(F)cc2)CC1 | -0.471% (inactive)
O=c1[nH]cc(S(=O)(=O)c2ccccc2)[nH]1 | -5.55% (inactive)
CC1CCN(CC(=O)NC2CCCCC2)CC1 | -2.37% (inactive)
CCS(=O)(=O)N1CCN(C(=O)c2ccccc2)CC1 | 0.578% (inactive)
Cc1ccc2c(c1)c(C)c(C)n2CC(O)Cn1nnc2ccccc21 (stereo not drawn) | 0.602% (inactive)
O=S1(=O)N[C@H](c2ccccc2)C[C@H](c2ccc(C(F)(F)F)cc2)O1 | 1.91% (inactive)
CC(C)[C@H](NC(=O)Cc1ccccc1)C(=O)OCc1cc(=O)n2c(n1)sc1ccccc12 | 0.187% (inactive)
Cc1ccc(CN2CCN(Cc3cccc(OCCO)c3)CC2CCO)o1 (stereo not drawn) | -1.47% (inactive)
Fc1ccc(-n2cc(CNCCc3ccccn3)c(-c3ccccc3Cl)n2)cc1 | 6.94% (inactive)
Cc1ccc(-c2nn(-c3ccccc3)cc2CN(C)C(=O)CCC(=O)O)cc1C | 4.16% (inactive)
CN=c1scc(-c2ccccc2F)n1/N=C/c1ccc[nH]1 | 30.7% (inactive)
CN=c1scc(-c2cccs2)n1/N=C/c1ccccc1O | 21.7% (inactive)
CN(C)S(=O)(=O)c1ccc(-c2csnn2)s1 | 0.103% (inactive)
CCn1c(C(C#N)/C(=N\S(=O)(=O)c2cccs2)c2ccccc2)nc2ccccc21 (stereo not drawn) | -6.65% (inactive)
Cc1ccc(S(=O)(=O)N2CCC(C(=O)N[C@@H](Cc3ccccc3)C(=O)O)CC2)cc1 | 0.492% (inactive)
CCN1C(=O)c2ccccc2S(=O)c2ccc(C(=O)NCc3ccc(OC)cc3)cc21 (stereo not drawn) | -1.83% (inactive)
Cc1ccc(C(=O)Nc2cc3ccccc3oc2=O)cc1 | -1.68% (inactive)
Cc1nc2ccc(NC(=O)N3CCSCC3)cc2s1 | -4.41% (inactive)
COc1ccc(CNC(=O)CCCNC(=O)c2ccc(Cl)cc2)cc1OC | -2.5% (inactive)
COC(=O)c1cc(S(=O)(=O)NCc2ccc(F)cc2)cn1C | -1.23% (inactive)
C=CCOc1ccccc1CN(C(=O)CCl)c1ccc2c(c1)OCO2 | 6.58% (inactive)

From PubChem BioAssay AID493083 (Broad Institute, 2011)
